HEK cytotox: Cytotoxic Profiling in HEK 293 Cell Line of Diverse Libraries Using Quantitative High-Throughput Screening | HEK 293 viability, ATP luminescence (CellTiter-Glo), 48-72 h | Potency, µM (top dose mostly 115 µM), usual class: inhibitors | AID 1345083, 2018 | actives 6.6% (n = 94,000); note: nearly all actives have a fitted effect of over 60% in size
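Read-out: CellTiter-Glo ATP luminescence. Cells: HEK 293, 250 cells/well. Exposure: 48 or 72 hr, 37 degree Celsius.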
NIH3T3 tox: Cytotoxic Profiling in NIH 3T3 Cell Line of Diverse Libraries Using Quantitative High-Throughput Screening; actives 4.3% (n = 94,000); NIH 3T3 viability, CellTiter-Glo ATP luminescence, 48-72 h; AID 1345082, 2018; Potency, µM (top dose mostly 96.7 µM), actives largely listed as inhibitors; note: nearly all actives have a fitted effect of over 55% in size
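Cytotoxicity is measured as loss of cellular ATP: NIH 3T3 cells (400/well) are exposed to compound for 48 or 72 hr at 37 °C, then CellTiter-Glo luminescence is imaged after 10 min at room temperature.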
Luciferase inh: Firefly luciferase inhibition profiling of diverse chemical library using quantitative high-throughput screening; actives 2.5% (n = 76,000); purified P. pyralis luciferase, luminescence, biochemical; Potency, µM (series often up to 115 µM), actives largely listed as inhibitors; Luciferin 4-monooxygenase (Photinus pyralis), P08659; note: nearly all actives have a fitted effect of over 65% in size
Target sequence (P08659 whole entry, looked up): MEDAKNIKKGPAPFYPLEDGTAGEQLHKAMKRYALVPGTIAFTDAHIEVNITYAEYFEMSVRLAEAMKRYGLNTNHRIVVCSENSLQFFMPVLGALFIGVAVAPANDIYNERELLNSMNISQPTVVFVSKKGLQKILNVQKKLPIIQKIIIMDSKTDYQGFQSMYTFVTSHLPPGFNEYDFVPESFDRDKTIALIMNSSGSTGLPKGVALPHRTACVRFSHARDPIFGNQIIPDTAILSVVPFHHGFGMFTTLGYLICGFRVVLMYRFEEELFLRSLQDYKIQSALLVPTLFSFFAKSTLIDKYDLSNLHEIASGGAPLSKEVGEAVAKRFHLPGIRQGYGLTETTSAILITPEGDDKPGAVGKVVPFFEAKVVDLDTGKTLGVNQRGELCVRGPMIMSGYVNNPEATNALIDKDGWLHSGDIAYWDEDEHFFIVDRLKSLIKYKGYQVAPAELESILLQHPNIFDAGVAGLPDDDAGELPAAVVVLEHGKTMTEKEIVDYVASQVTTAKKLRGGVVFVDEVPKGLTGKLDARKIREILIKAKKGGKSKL
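Luminescence read by CCD imager after adding enzyme (10nM final) to wells holding compound, titrated in qHTS. Substrates 10uM each D-luciferin and ATP; buffer 50mM Tris acetate pH 7.5, 10mM Mg acetate, Tween-20, BSA.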
NPR1 antag: Natriuretic polypeptide receptor (hNpr1) antagonism - Primary qHTS. Atrial natriuretic peptide receptor 1 (Homo sapiens), P16066. HEK293 hNpr1 GloSensor cGMP, ANP-stimulated luminescence. Potency, µM (highest dose often 46.3 µM), usual class: inhibitors. actives 1.6% (n = 76,000). AID 1347048, 2019; calls by dose curve; note: nearly all actives have a fitted effect of over 60% in size
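HEK293 cells stably expressing human Npr1 and cGMP GloSensor pGS-40F, loaded 2 h with 2% GloSensor reagent, given compound 30 min at room temperature. Luminescence read before and 20 min after 0.1 nM hNppA.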
Each line names hits and unclear results; the compound was inactive in the other large screens; ! = a repeat was not active. Hits are enriched below; roughly 11% of the tested compounds scored in any of these assays. Unless noted, calls come from the whole dose curve; as a rule, active = well fitted curve in the direction sought with a large enough effect; inconclusive = small, poorly fitted or top-dose-only effect, or another doubt; inactive = no such curve, though single readings can be large; an effect the other way counts as inactive or inconclusive.

O=C(NC1COC1)c1ccc2c(c1)C1(CCN(CC3CC3)C1)CN2Cc1ccccc1 (stereo not drawn)	HEK cytotox inconclusive
COc1ccccc1-c1ccnc(-c2nnc(C)n2Cc2ccccc2)c1	HEK cytotox 71µM, NIH3T3 tox inconclusive, Luciferase inh inconclusive
CNC(=O)c1ccc2c(c1)OCCN(c1ccccc1)C2	HEK cytotox inconclusive
O=C(Nc1ccc([C@@H](O)[C@H]2COCC(=O)N2Cc2ccc(F)cc2)cc1)c1ccccc1	HEK cytotox 100µM, NIH3T3 tox inconclusive
O=C(c1ccc(Cl)cc1)N1CC2(CCCN(Cc3ccc(Cl)cc3)C2)Cc2ccccc21 (stereo not drawn)	HEK cytotox inconclusive, NIH3T3 tox 32µM (no result: Luciferase inh, NPR1 antag)
O=C1CCN(C(=O)c2ccc3ccccc3n2)CCCC(CO)CCN1 (stereo not drawn)	none
Cc1ccc(S(=O)(=O)Nc2ccc(C)n(CC(=O)N3CCCCCC3)c2=O)cc1	none
CCn1c(Cn2ccnc2)nnc1C1CCN(Cc2ccc(F)c(F)c2)CC1	none
CCc1nc2c(c(-c3ccc(O)cc3)n1)CCN(Cc1cccc(C(F)(F)F)c1)CC2	HEK cytotox 45µM, NIH3T3 tox 40µM, NPR1 antag inconclusive
Cc1ccccc1CN1CCc2nc(N3CCN(C)CC3)[nH]c(=O)c2CC1	none
COc1ccc(-c2ccc3ncc(Nc4ccc(CN5CCN(C)CC5)cc4)n3n2)cn1	HEK cytotox inconclusive, NIH3T3 tox inconclusive
Cc1cccc(CC(=O)N2CCC(N3C(=O)CCC3C(=O)NCc3ccccc3)CC2)c1 (stereo not drawn)	none (no result: Luciferase inh, NPR1 antag)
CC1(COc2ccccc2)COc2ccc(C(=O)NCc3cnccn3)cc2N1 (stereo not drawn)	HEK cytotox inconclusive, NIH3T3 tox inconclusive
O=C(Cc1ccc(F)cc1)N1CCC2(CC1)CN(Cc1ccccc1)CC2CO (stereo not drawn)	HEK cytotox 45µM, NIH3T3 tox inconclusive
COCCNC(=O)c1ccc(OC2CCN(CCC(C)c3ccc(C)o3)CC2)c(Cl)c1 (stereo not drawn)	HEK cytotox 89µM, NIH3T3 tox inconclusive
CN1c2cc(C(=O)Nc3cccc(Cl)c3)ccc2C(=O)N2CCCCC21 (stereo not drawn)	HEK cytotox inconclusive, NIH3T3 tox inconclusive, Luciferase inh 14µM
Cc1nc(-c2ccccc2)n(Cc2ccccc2Cl)c(=O)c1CCO	HEK cytotox inconclusive, NIH3T3 tox 45µM
O=C(COc1ccccc1)NC1CCN(c2cc(-c3ccccc3)[nH]n2)CC1	HEK cytotox inconclusive, NIH3T3 tox inconclusive
Cn1ncc2c(C(=O)NCC(F)F)cc(-c3ccc(Cl)nc3)nc21	NIH3T3 tox inconclusive (no result: Luciferase inh, NPR1 antag)
CCC1=C(C(=O)OC)C(c2ccc(C(C)C)cc2)N2C(CC(=O)N3CCOCC3)=CSC2=N1 (stereo not drawn)	none
Cc1nn(CCC#N)c(C)c1[C@@H]1C=C[C@@H](NCc2ccc(C(C)C)cc2)C1	HEK cytotox 71µM, NIH3T3 tox inconclusive
COCCNc1ncc(-c2cccc(C(C)=O)c2)c2c1OCC2	HEK cytotox inconclusive, NIH3T3 tox inconclusive, Luciferase inh inconclusive
COc1cccc(-c2ccc(C(=O)N3CCC(NC(=O)Cc4cccc(Cl)c4)CC3)cc2)c1	HEK cytotox 25µM, NIH3T3 tox inconclusive (no result: Luciferase inh, NPR1 antag)
COc1ccc(-c2cc(N3CCCC(NC(=O)c4ccccc4Cl)C3)n[nH]2)cc1 (stereo not drawn)	HEK cytotox inconclusive, NIH3T3 tox inconclusive, Luciferase inh 44.7µM
COc1ccc(-c2nc(-c3c(C)noc3C)cc3cc(CN(C)C)oc23)cn1	HEK cytotox inconclusive, NIH3T3 tox 50.1µM
CC(=O)c1ccc(NC(=O)CN2C(=O)NC3(CCC(C(C)(C)C)CC3)C2=O)cc1 (stereo not drawn)	HEK cytotox inconclusive, NIH3T3 tox inconclusive
COc1ccccc1-c1ccc(CN2CCC(NC(=O)C3CCCCC3)C2)cc1 (stereo not drawn)	HEK cytotox inconclusive, NIH3T3 tox 32µM! (no result: Luciferase inh, NPR1 antag)
CCc1cccc(NC(=O)Cn2c(-c3ccc(F)cc3)nc(C)c(CCO)c2=O)c1	HEK cytotox inconclusive, NIH3T3 tox inconclusive
CN1CC(=O)N(C2CCCNCC2)Cc2c1ncnc2N1CCOCC1 (stereo not drawn)	NIH3T3 tox inconclusive (no result: Luciferase inh, NPR1 antag)
CC(C)C[C@@H]1N[C@H](C(=O)NC2CCC2)Cc2c[nH]c3cccc1c23	HEK cytotox 45µM, NIH3T3 tox 50µM
Cc1ccccc1-c1cc(-c2ccc(=O)[nH]c2)c2cncn2c1	HEK cytotox 71µM, NIH3T3 tox 25µM
O=C(C1CC=CCC1)N1CCc2[nH]nc(-c3ccc(C(F)(F)F)cc3)c2C1 (stereo not drawn)	HEK cytotox 25µM, NIH3T3 tox inconclusive
CC(C)c1noc(-c2ccn3c(CNC(=O)c4cccc(N(C)C)c4)nnc3c2)n1	HEK cytotox inconclusive, NIH3T3 tox inconclusive, Luciferase inh 28µM
Cc1noc(C)c1-c1cc(-c2ccccc2C(F)(F)F)cn2cncc12	HEK cytotox 71µM, NIH3T3 tox inconclusive
COc1ccc(-c2cc(N3CCC(NC(=O)c4ccc(F)c(Cl)c4)C3)n[nH]2)cc1 (stereo not drawn)	HEK cytotox inconclusive, NIH3T3 tox 39.8µM
COCC(=O)NC1CCN(C(=O)c2ccc(-c3ccccc3OC)cc2)CC1	NIH3T3 tox inconclusive (no result: Luciferase inh, NPR1 antag)
Cc1cccc(-c2nc(Cn3c(-c4ccccc4)nc(C)c(CCO)c3=O)c(C)o2)c1	HEK cytotox 79µM, NIH3T3 tox inconclusive
O=C(Nc1ccc(Oc2ccccc2)cc1)N[C@H]1CO[C@H]2[C@@H]1OC[C@H]2OC(=O)Nc1cccc2ccccc12	HEK cytotox 18µM, NIH3T3 tox inconclusive, NPR1 antag inconclusive
CN(C)C(=O)c1n[nH]c2c1CN(S(=O)(=O)c1ccccc1)CC2	none
COCCOC1CCN(S(=O)(=O)c2ccc(OC)cc2)CC1	none
O=C(O)c1cccc(CN2CC(COc3ccccc3)C3(C2)CN(c2ccccc2)C3)c1 (stereo not drawn)	HEK cytotox inconclusive
O=C(NCc1ccccc1)c1ccccc1OC1CN(Cc2ccc(F)c(F)c2)C1	HEK cytotox inconclusive, NIH3T3 tox 40µM
Cc1nnc(-c2cc(-c3ccc(CO)cc3)ccn2)n1Cc1ccccc1	HEK cytotox inconclusive, NIH3T3 tox inconclusive
Cc1nn(-c2ccccc2)c2c1C(C)N(CC1CN(C(=O)Nc3ccccc3)C1)C2=O (stereo not drawn)	none (no result: Luciferase inh, NPR1 antag)
Cc1ccc(NC(=O)N2Cc3[nH]cnc3C[C@H]2c2nc(-c3ccc4ccccc4c3)no2)cc1	HEK cytotox inconclusive, NIH3T3 tox inconclusive, Luciferase inh 20µM
CN1C(=O)C2(CCN(Cc3ccc(C#N)cc3)C2)c2ccccc21 (stereo not drawn)	HEK cytotox inconclusive, NIH3T3 tox inconclusive
